Data on 55 molecules can be found in PubChem BioAssay AID504882 (Broad Institute, 2011).

Structures are written as SMILES. About 290 (24%) of roughly 1,200 compounds were called active. Another 9% or so got no clear call; they are omitted. The list is a sample of the results. Results with a measured potency or affinity are listed apart. A number with no mark means an inactive call. No rule for the calls is given here.

The assay in a line: cytotoxicity in EBV lymphoblastoid cells, dose response, cytotoxicity control, cell-based, plate reader, cherry-picks, set 2 (AID 504882).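 Also: 0% = neutral control wells and -100% = positive control wells.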 The conditions noted are these: EBV lymphoblastoid cells (LCL) viability; series mostly up to 19.5 µM; activity change, negative = cytotoxicity: at the top concentration.
With `O=C(Cc1cccc2ccccc12)Nc1ccc(-c2cc3ccccc3oc2=O)cc1`, the “activity change, negative = cytotoxicity” value is -7.33%.
With `NC(=O)c1sc2nccc(Nc3ccccc3)c2c1N` the figure was -3.78%; with `CCCCCC(=O)N1CCN(c2ccc(C(C)=O)cc2F)CC1`, 9.94%; with `COc1ccc(C(c2c(C)n(C)n(-c3ccccc3)c2=O)c2c(C)n(C)n(-c3ccccc3)c2=O)c(OC)c1OC`, 1.22%.
The value for `CC(C)C(=O)Nc1ccc(C(=O)N/N=C/c2cc(Br)cc(Br)c2O)cc1` was -1.17%; that for `CCSc1nc2ccc(OC)cc2cc1C#N` was 4.84%; that for `COc1ccccc1C(=O)Nc1c[nH]c(=O)[nH]c1=O` was 23.5%.
The value for `CN1OC[C@@H]2CN[C@H](c3ccc(-c4cc5ccccc5o4)cc3)C[C@@H]21` was 49.6%; that for `O=C(O)CN1C(=O)/C(=C\c2ccccc2OCc2ccc(Cl)cc2Cl)SC1=S` was 10.7%; that for `COc1cc(/C=N/NC(=S)Nc2cccc(C(=O)O)c2)ccc1O` was 12.8%.
Consider `S=C(N/N=C/c1ccc2ncccc2c1)Nc1cccnc1`, for which the “activity change, negative = cytotoxicity” value is 7.27%.
With `OCCN(CCO)CC(O)COCCC12CC3CC(CC(C3)C1)C2` (stereo not given), the “activity change, negative = cytotoxicity” value was 4.48%.
With `O=C(Nc1cnc2ccccn2c1=O)c1ccc(Cl)cc1Cl` the figure was 11.6%; with `O=C(O)c1ccc(C=NN=C2c3ccccc3-c3ccccc32)cc1`, 9.04%; with `CC(=O)c1ccc(N2CCN(c3ccnc4cc(Cl)ccc34)CC2)cc1`, 11.5%.
As for `Cc1cc(C)c2sc(NC(=O)C3CC3)nc2c1`, the “activity change, negative = cytotoxicity” value was 2.97%.
With `N#CC1=C(N)OC2=C(C(=O)CCC2)C12C(=O)N1CCCc3cccc2c31` (stereo not given) the figure was 23.6%; with `Clc1ccc(-n2ncc3c(N4CCCC4)ncnc32)cc1`, -0.246%.
With `COc1ccc(-c2csc3ncnc(Sc4nnnn4C)c23)cc1` the figure was -16.8%; with `Cc1ccsc1-c1nc(CSCC(=O)N2CCN(c3ccccc3)CC2)c(C)o1`, -2.87%; with `COc1cc(NC(=S)N2CCN(CCO)CC2)cc(OC)c1`, 2.13%.
With `COc1ccc2cc(C(N)=O)/c(=N\NC(=O)c3ccccc3)oc2c1` the figure was 16.4%; with `CCCN1C(=O)C2(SC(NC(C)=O)=NN2C(C)=O)c2cc(C)cc(C)c21` (stereo not given), 18.1%.
As to `c1ccc(-c2nnc(-c3ccccn3)s2)nc1`, the “activity change, negative = cytotoxicity” value is -32.2%.
Consider `Cc1cc(C)c(OCCn2ccnc2)c(C)c1`, for which the “activity change, negative = cytotoxicity” value was -5.95%.
With `COc1ccc(C=Cc2ccc3ccccc3n2)c(OC)c1` the figure was 3.74%; with `C[C@@]12C(=O)N(Cc3ccccc3)CC(=O)N1[C@H](/C=C/c1ccccc1)[C@@H]1C(=O)N(c3ccccc3)C(=O)[C@@H]12`, 1.32%.
As to `CCOC(=O)N1CCC(n2c(=S)[nH]c3ccccc3c2=O)CC1`, the “activity change, negative = cytotoxicity” value was 1.97%.
With `O=C1CC(c2ccccc2)Oc2ccccc21` (stereo not given) the figure was 9.53%.
As for `C[C@@H](C(=O)Nc1ccc2c(c1)OCCO2)n1c(=O)[nH]c2ccccc2c1=O`, the “activity change, negative = cytotoxicity” value was 12.3%.
In the case of `CCCCOc1ccc2c(c1)/C(=C(\C(Cl)=C(Cl)Cl)[N+](=O)[O-])N2`, the “activity change, negative = cytotoxicity” value was 5.83%.
The value for `Cc1ccc(-n2cc(C(=O)c3ccccc3O)cn2)cc1` was -2.73%; that for `COc1ccc(OC)c(S(=O)(=O)NC(C)CCc2ccccc2)c1` (stereo not given) was 7.72%; that for `CC(C(=O)N=Nc1c(O)[nH]c2ccccc12)n1cnc2ccccc2c1=O` (stereo not given) was 7.22%.
The value for `COc1ccc(Cl)cc1NC(=O)CN(C)S(=O)(=O)c1cccs1` was -6.66%; that for `Cc1cc(C)cc(C(=O)NCCC(=O)NCc2cc(=O)n(C)c(=O)n2C)c1` was 12.5%.
On to `COc1ccc(S(=O)(=O)N2CCN(CC(=O)Nc3ccc(C)c(F)c3)CC2)cc1`, for which the “activity change, negative = cytotoxicity” value is 19.6%.
On to `CCOC(=O)C1CCN(S(=O)(=O)Cc2ccccc2)C1=O` (stereo not given), for which the “activity change, negative = cytotoxicity” value was 26.9%.
The value for `Cc1cc(C)c(S(=O)(=O)Nc2nnc(CC(C)C)s2)c(C)c1` was 7.94%; that for `CC(=O)c1cc(C(=O)Nc2ccc(C(=O)O)cc2)oc1C` was 13.6%.
With `CCSc1nnc(NC(=O)CCn2c(=O)oc3ccccc32)s1` the figure was 12.2%; with `COC(=O)CCCC[C@@H]1SC[C@@H](NC(=O)OC)[C@@H]1NC(=O)OC`, 9.98%; with `COC(=O)c1ccccc1NC(=O)CSc1nnnn1C`, 19.1%.
The value for `COc1ccc(N2C3=[N+](CC2(C)O)c2ccccc2CC3)cc1` (stereo not given) was 14.6%; that for `O=S(=O)(NC1c2cccc3cccc(c23)C1Sc1ncccn1)c1ccccc1` (stereo not given) was 4.11%; that for `COc1ccc(CNC(=O)COC(=O)[C@@H]2CCCN2C(=O)c2cccs2)cc1` was 25%.
For the molecule `S=C(NCC1CCCCC1)Nc1ccc(Oc2ccccc2)cc1`, the “activity change, negative = cytotoxicity” value is 1.93%.
The value for `O=C(c1noc2c1CCCC2)N1CCCCC1` was 9.86%; that for `CCOc1ccc(NC(=O)c2cnsn2)cc1` was 8.89%; that for `CCOC(=O)c1cn2nc(N3CCCCC3)ccc2n1` was 0.96%.
With `COC(=O)c1ccc2nc(-c3ccc4c(c3)OCO4)cn2c1`, the “activity change, negative = cytotoxicity” value is 4.82%.
The value for `CCOc1cc(/C=C2/C(=N)N3N=C(CC)SC3=NC2=O)ccc1OC(=O)c1ccco1` was 16.1%; that for `COC(=O)c1ccc(CSc2nc3c(c(=O)n2-c2ccc(C)cc2)SCC3)o1` was 6.1%.
As for `COC(=O)CSc1ncnc2c1sc1nc3c(cc12)COC(C)(C)C3`, the “activity change, negative = cytotoxicity” value was -11.8%.
The value for `CCOC(=O)CNC(=O)CSc1nnc(NC(=O)c2ccc(C)cc2)s1` was 27.2%.
